Common to all, as to settings: incubation time: 27 h, anaerobic, 37 °C
Assay [1] relates to Clostridium sporogenes DSM 1664. Put plainly: growth (OD595) fold change vs plate DMSO controls (fold change (ratio)); higher = more growth. The gist of the method:
(§1)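 To obtain OD, 595 nm absorbance readings were blank-subtracted, corrected for compound background using 20 µM compound solutions in water, and multiplied by a calibration factor of 5. They came from 96-well mGAM cultures grown anaerobically for 27 h at 37 °C and shaken before reading. Growth is the fold change relative to the median of plate DMSO controls. Two biological replicates were averaged, and fold changes above 1.5 were set to NA.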

Assay [2] concerns Escherichia coli IAI1. The assay is described as above. The gist of the method:
as §1

The subject of assay [3] is Klebsiella aerogenes DSM 30053. The assay is described as above. The essentials:
as §1

The test system of assay [4] is Ruminococcus gnavus DSM 108212. The description is as above. The gist of the method:
as §1

The test system of assay [5] is Klebsiella aerogenes DSM 30053. Put plainly: fold change of Histamine concentration vs plate DMSO controls (fold change (ratio)); higher = more amine produced, active = hit call of the paper (significant change in both replicates, either direction). The essentials: (§2)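 Each value is the fold change relative to DMSO-only wells on the same plate. Four gut bacterial strains were grown anaerobically in mGAM at 37 °C for 27 h in 80 µL wells, starting at OD 0.1 before a 1:1 dilution, with compounds at 20 µM final (sweeteners 50 µM). Whole cultures were extracted with cold acetonitrile/methanol containing 0.1% formic acid, centrifuged, and amines were quantified by LC–triple-quadrupole MS (dynamic MRM) against external calibration curves with within-batch drift correction. Values are means of 2 biological replicates.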

Assay [6] concerns Clostridium sporogenes DSM 1664. Put plainly: fold change of Tryptamine concentration vs plate DMSO controls (fold change (ratio)); higher = more amine produced, active = hit call of the paper (significant change in both replicates, either direction). The gist of the method: as §2
Assay [7] relates to Ruminococcus gnavus DSM 108212. Described as above. The gist of the method: as §2
In assay [8] the test system is Escherichia coli IAI1. Put plainly: fold change of Putrescine concentration vs plate DMSO controls (fold change (ratio)); higher = more amine produced, active = hit call of the paper (significant change in both replicates, either direction). The gist of the method: as §2
Assay [9] deals with Klebsiella aerogenes DSM 30053. Described as above. The essentials:
as §2

Assay [10] deals with Escherichia coli IAI1. The assay is described as follows: fold change of Cadaverine concentration vs plate DMSO controls (fold change (ratio)); higher = more amine produced, active = hit call of the paper (significant change in both replicates, either direction). The essentials: as §2
Assay [11] deals with Klebsiella aerogenes DSM 30053. The description is as above. The essentials:
as §2

The test system of assay [12] is Ruminococcus gnavus DSM 108212. The assay is described as follows: fold change of 2-Phenylethylamine concentration vs plate DMSO controls (fold change (ratio)); higher = more amine produced, active = hit call of the paper (significant change in both replicates, either direction). The gist of the method:
as §2

Each structure is given as a SMILES string. Structures can show the parent of a compound that is named as a salt.

Take `O=C(O)Cc1ccccc1Oc1ccc(Cl)cc1Cl` [Fenclofenac] (20 µM): the growth was determined as 0.896 in assay [1], 1.02 with Escherichia coli IAI1 [2], 0.998 in assay [3] and 1 in assay [4]. Further, in [5], the “fold change of Histamine concentration” value is 1.01 (inactive). The “fold change of Tryptamine concentration” value in assay [6] is 0.984 (inactive); in assay [7], 1.02 (inactive). Moreover, the “fold change of Putrescine concentration” value in the assay on Escherichia coli IAI1 [8] is 1.02 (inactive); in assay [9], 1.01 (inactive). The “fold change of Cadaverine concentration” value is 0.999 (inactive) in the assay on Escherichia coli IAI1 [10] and 1.01 (inactive) in [11]. Also, the “fold change of 2-Phenylethylamine concentration” value in assay [12] is 1.07 (inactive).

Take `CC1(C)S[C@@H]2[C@H](NC(=O)C(C(=O)O)c3ccccc3)C(=O)N2[C@H]1C(=O)O` (some centres undefined) [Carbenicillin disodium salt] (20 µM): the growth was 0 in assay [1], 1.19 with Escherichia coli IAI1 [2], 1.05 in assay [3] and 0.00334 in [4]. In addition, in assay [5], the “fold change of Histamine concentration” value is 1.02 (inactive). Further, the “fold change of Tryptamine concentration” value in assay [6] was 0.0162 (active); in [7], 0.0824 (active). The “fold change of Putrescine concentration” value in the assay with Escherichia coli IAI1 [8] was 0.927 (inactive); in assay [9], 0.986 (inactive). Also, the “fold change of Cadaverine concentration” value is 1.79 (active) in the assay on Escherichia coli IAI1 [10] and 1.05 (inactive) in assay [11]. For the same compound, the “fold change of 2-Phenylethylamine concentration” value in assay [12] was 0.0579 (active).

Consider `N=C(N)Nc1ccc(C(=O)Oc2ccc3cc(C(=N)N)ccc3c2)cc1` [Nafamostat Mesylate] (20 µM), for which the growth in assay [1] was found to be 1.04; in the assay with Escherichia coli IAI1 [2], 0.933; in assay [3], 0.99; in assay [4], 0.967. Moreover, the “fold change of Histamine concentration” value in assay [5] is 0.92 (inactive). Besides, the entries for the “fold change of Tryptamine concentration” value in [6] and in [7] were 0.959 (inactive) and 0.91 (inactive), respectively. In addition, the “fold change of Putrescine concentration” value is 1.04 (inactive) in the assay with Escherichia coli IAI1 [8] and 1.06 (inactive) in assay [9]. The results for the “fold change of Cadaverine concentration” value (with Escherichia coli IAI1 [10]; in [11]) were 1.04 (inactive) and 1.01 (inactive), respectively. Moreover, the “fold change of 2-Phenylethylamine concentration” value in [12] was 0.948 (inactive).

Turning to `Fc1ccc(C(c2ccc(F)cc2)N2CCN(C/C=C/c3ccccc3)CC2)cc1` [Flunarizine dihydrochloride] (20 µM), the growth in assay [1] turned out to be 1.15; in the assay with Escherichia coli IAI1 [2], 1.05; in assay [3], 1.1; in assay [4] it was 0.897. In addition, the “fold change of Histamine concentration” value in assay [5] was 0.894 (inactive). Also, the “fold change of Tryptamine concentration” value in assay [6] is 1.05 (inactive); in [7], 0.851 (inactive). The “fold change of Putrescine concentration” value was 1.07 (inactive) in the assay with Escherichia coli IAI1 [8] and 0.981 (inactive) in assay [9]. Besides, the “fold change of Cadaverine concentration” value in the assay on Escherichia coli IAI1 [10] was 0.979 (inactive); in assay [11], 1.04 (inactive). In addition, the “fold change of 2-Phenylethylamine concentration” value in [12] is 0.977 (inactive).

`O=C1c2cccc(O)c2C(=O)c2c(O)cccc21` [Danthron] (20 µM): the growth in assay [1] came out at 0.931; in the assay with Escherichia coli IAI1 [2], 1.21; in assay [3] it was 1.01; in assay [4], 0.841. Besides, in assay [5], the “fold change of Histamine concentration” value is 0.93 (inactive). In addition, the “fold change of Tryptamine concentration” value is 1.02 (inactive) in assay [6] and 1 (inactive) in assay [7]. Moreover, the “fold change of Putrescine concentration” value in the assay with Escherichia coli IAI1 [8] was 1.24 (inactive); in [9], 0.975 (inactive). For the same compound, the “fold change of Cadaverine concentration” value is 1 (inactive) in the assay on Escherichia coli IAI1 [10] and 1.01 (inactive) in [11]. For the same compound, the “fold change of 2-Phenylethylamine concentration” value in [12] is 0.965 (inactive).

On to `NCCc1cc[nH]n1` [Betazole hydrochloride] (20 µM), for which the growth in [1] was found to be 1.01; in the assay with Escherichia coli IAI1 [2], 0.989; in assay [3], 1.03; in [4] it was 1.02. Also, in assay [5], the “fold change of Histamine concentration” value was 0.96 (inactive). Also, the entries for the “fold change of Tryptamine concentration” value in assay [6] and in [7] were 1 (inactive) and 1.04 (inactive), respectively. Moreover, the “fold change of Putrescine concentration” value in the assay with Escherichia coli IAI1 [8] was 0.987 (inactive); in [9] it was 1.02 (inactive). The “fold change of Cadaverine concentration” value (in the assay with Escherichia coli IAI1 [10]; in assay [11]) was 1 (inactive) in each case. Besides, the “fold change of 2-Phenylethylamine concentration” value in assay [12] was 1.02 (inactive).

As to `NCCc1c[nH]cn1` [Histamine dihydrochloride] (20 µM), the growth in assay [1] is 0.927; with Escherichia coli IAI1 [2] it was 1.16; in assay [3], 1.01; in assay [4], 0.893. Moreover, the “fold change of Histamine concentration” value in assay [5] was 1.05 (inactive). Moreover, the entries for the “fold change of Tryptamine concentration” value in [6] and in [7] were 1.05 (inactive) and 1.06 (inactive), respectively. For the same compound, the figures for the “fold change of Putrescine concentration” value (in the assay with Escherichia coli IAI1 [8]; in [9]) were 1.16 (inactive) and 1.02 (inactive), respectively. The “fold change of Cadaverine concentration” value in the assay on Escherichia coli IAI1 [10] was 0.952 (inactive); in assay [11], 0.992 (inactive). Also, the “fold change of 2-Phenylethylamine concentration” value in assay [12] is 1.05 (inactive).

Take `OC[C@H]1O[C@@H](c2ccc(Cl)c(Cc3ccc(O[C@H]4CCOC4)cc3)c2)[C@H](O)[C@@H](O)[C@@H]1O` [Empagliflozin] (20 µM): the growth in assay [1] turned out to be 1.04; in the assay with Escherichia coli IAI1 [2], 1; in assay [3], 1; in assay [4], 0.989. Moreover, the “fold change of Histamine concentration” value in assay [5] was 0.998 (inactive). Further, the “fold change of Tryptamine concentration” value in assay [6] is 1.05 (inactive); in assay [7], 0.872 (inactive). The “fold change of Putrescine concentration” value with Escherichia coli IAI1 [8] was 1.02 (inactive); in [9], 0.986 (inactive). The entries for the “fold change of Cadaverine concentration” value (in the assay with Escherichia coli IAI1 [10]; in [11]) were 1.02 (inactive) and 0.974 (inactive), respectively. In assay [12], the “fold change of 2-Phenylethylamine concentration” value was 0.83 (inactive).

Regarding `CC[N+](C)(CC)CCOC(=O)C1c2ccccc2Oc2ccccc21` [Methantheline bromide] (20 µM), the growth was 0.956 in [1], 1.01 in the assay on Escherichia coli IAI1 [2], 0.979 in assay [3] and 0.897 in [4]. In addition, the “fold change of Histamine concentration” value in assay [5] was 1.05 (inactive). For the same compound, the “fold change of Tryptamine concentration” value is 0.999 (inactive) in assay [6] and 1.01 (inactive) in assay [7]. Also, the “fold change of Putrescine concentration” value is 1.04 (inactive) with Escherichia coli IAI1 [8] and 1.01 (inactive) in assay [9]. In addition, the “fold change of Cadaverine concentration” value in the assay on Escherichia coli IAI1 [10] was 1.02 (inactive); in assay [11], 0.984 (inactive). Also, the “fold change of 2-Phenylethylamine concentration” value in assay [12] was 1.05 (inactive).

In the case of `C(=C\c1ccccc1)/CN1CCN(C(c2ccccc2)c2ccccc2)CC1` [Cinnarizine] (20 µM), the growth in assay [1] came out at 1.09; with Escherichia coli IAI1 [2] it was 0.964; in [3] it was 0.991; in assay [4], 0.67. Also, the “fold change of Histamine concentration” value in assay [5] is 0.941 (inactive). Besides, the “fold change of Tryptamine concentration” value in assay [6] was 0.969 (inactive); in [7], 0.824 (inactive). Besides, the “fold change of Putrescine concentration” value with Escherichia coli IAI1 [8] was 0.993 (inactive); in assay [9] it was 0.998 (inactive). Besides, the “fold change of Cadaverine concentration” value is 0.991 (inactive) in the assay on Escherichia coli IAI1 [10] and 1 (inactive) in [11]. The “fold change of 2-Phenylethylamine concentration” value in assay [12] is 0.878 (inactive).

On to `Nc1nc2[nH]cnc2c(=S)[nH]1` [Tioguanine] (20 µM), for which the growth stood at 1.3 in assay [1], 0.969 in the assay on Escherichia coli IAI1 [2], 1.09 in assay [3] and 0.899 in assay [4]. Further, in [5], the “fold change of Histamine concentration” value is 1 (inactive). For the same compound, the “fold change of Tryptamine concentration” value in assay [6] was 1.03 (inactive); in assay [7] it was 1.01 (inactive). Also, the “fold change of Putrescine concentration” value in the assay on Escherichia coli IAI1 [8] was 0.623 (active); in assay [9], 0.987 (inactive). For the same compound, the entries for the “fold change of Cadaverine concentration” value (in the assay on Escherichia coli IAI1 [10]; in [11]) were 0.871 (inactive) and 0.998 (inactive), respectively. The “fold change of 2-Phenylethylamine concentration” value in assay [12] was 0.998 (inactive).

For `Cc1cn[nH]c1` [Fomepizole] (20 µM), the growth in assay [1] was determined as 0.879; in the assay on Escherichia coli IAI1 [2], 0.987; in assay [3] it was 0.971; in [4], 1.15. Moreover, the “fold change of Histamine concentration” value in assay [5] is 1.03 (inactive). For the same compound, the “fold change of Tryptamine concentration” value was 1.03 (inactive) in assay [6] and 1.01 (inactive) in assay [7]. In addition, the “fold change of Putrescine concentration” value in the assay with Escherichia coli IAI1 [8] was 0.999 (inactive); in assay [9], 0.995 (inactive). The “fold change of Cadaverine concentration” value was 1.02 (inactive) in the assay on Escherichia coli IAI1 [10] and 0.986 (inactive) in [11]. Further, the “fold change of 2-Phenylethylamine concentration” value in assay [12] is 0.988 (inactive).

The values are drawn from the supplement of paper PMC12494721.
